Data taken from PubChem BioAssay (Tox21).
Records with an inconclusive call do not appear. The source made the active and inactive calls. Unless noted, calls follow the shape of the dose curve; as a rule, active = well fitted curve in the direction sought with a large enough effect in the repeat runs; inconclusive = weak or mixed curves; inactive = no such curve, though single readings can be large; an effect the other way counts as inactive or inconclusive.

Key:
[1] = biological target: Retinoic acid receptor RXR-alpha (Homo sapiens) (UniProt P19793); experiment: qHTS assay to identify small molecule agonists of the RXR signaling pathway (AID 1159527; calls by dose curve; also: nearly all actives have a fitted effect of over 35% in size; also: potency is read from the fitted curve at half-maximal effect)
Summary of the method: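 16 hr incubation of compound-treated RXR-alpha-UAS-bla HEK 293T cells (2% charcoal-stripped FBS, 37 C) preceded a 2 hr room-temperature LiveBLAzer FRET substrate step and blue/green fluorescence measurement.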

[2] = qHTS assay to identify small molecule agonists of the RXR signaling pathway - cell viability counter screen (AID 1159529);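 also: HEK 293T cells carrying an RXR-alpha UAS beta-lactamase reporter; series mostly up to about 77 µM; nearly all actives have a fitted effect of over 50% in size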
Summary of the method: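 In this parallel viability measure, GeneBLAzer RXR-alpha HEK 293T cells (2% charcoal-stripped FBS) were given a 5 hr preincubation, treated with compounds 16 hr at 37 C, and read by CellTiter-Glo luminescence.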

[3] = qHTS assay to identify small molecule antagonists of the retinoid acid receptor (RAR) signaling pathway - cell viability counter screen (AID 1159551); also: nearly all actives have a fitted effect of over 35% in size
Summary of the method: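 Viability of C3RL4 cells is quantified from ATP by luminescence after 6 h treatment at 37 C with compounds and 1 uM retinol.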

[4] = qHTS assay to identify small molecule antagonists of the retinoic acid receptor (RAR) signaling pathway (AID 1159552; also: nearly all actives have a fitted effect of over 50% in size)
Summary of the method: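 C3RL4 RARE-luc cells, overnight plating; retinol 1 uM final added right after compound; 6 hr 37 C; luciferase read at 30 min RT.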

[5] = qHTS assay to identify small molecule agonists of the retinoic acid receptor (RAR) signaling pathway (AID 1159553); also: potency is read from the fitted curve at half-maximal effect
Summary of the method: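 Compounds dissolved in DMSO were pinned onto C3RL4 cells seeded the previous day, and plates were held 6 hr at 37 C. RARE-driven luciferase output was then read by luminescence.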

[6] = biological target: Luciferin 4-monooxygenase (Photinus pyralis) (UniProt P08659); experiment: qHTS assay to identify small molecule inhibitors of firefly luciferase (AID 1224835); also: nearly all actives have a fitted effect of over 25% in size; also: potency is read from the fitted curve at half-maximal effect; as to activity change, negative = inhibition: series mostly up to about 120 µM
Summary of the method: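 Biochemical qHTS: compounds run as interplate titrations against purified firefly enzyme, with D-luciferin and ATP each at its KM concentration. Light output recorded by CCD imaging.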

[7] = qHTS assay to identify small molecule agonists of the constitutive androstane receptor (CAR) signaling pathway - cell viability counter screen (AID 1224836); also: series mostly up to about 92 µM; nearly all actives have a fitted effect of over 45% in size
Summary of the method: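 Using CellTiter-Fluor, viability of HepG2 cells harbouring hCAR and CYP2B6-2.2kb was measured following 23 h incubation with a 15-concentration compound series plus PK11195 (0.75 uM final).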

[8] = qHTS assay to identify small molecule antagonists of the constitutive androstane receptor (CAR) signaling pathway - cell viability counter screen (AID 1224837); also: series mostly up to about 92 µM; nearly all actives have a fitted effect of over 45% in size
Summary of the method: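 In quantitative HTS format, compounds at 15 concentrations were applied to HepG2 cells double-transfected with hCAR and CYP2B6-2.2kb under 50 nM CITCO stimulation; live-cell protease activity was read after 23 hr via CellTiter-Fluor.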

[9] = biological target: Nuclear receptor subfamily 1 group I member 3 (Homo sapiens) (UniProt Q14994); experiment: qHTS assay to identify small molecule antagonists of the constitutive androstane receptor (CAR) signaling pathway (AID 1224838); also: nearly all actives have a fitted effect of over 40% in size
Summary of the method: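 CITCO-stimulated (50 nM final) HepG2 cells stably transfected with hCAR and CYP2B6-2.2kb luciferase were exposed to compounds at 15 concentrations for 24 h at 37 C/5% CO2. A luciferase reagent was added and luminescence recorded after 30 min.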

[10] = biological target: Nuclear receptor subfamily 1 group I member 3 (Homo sapiens) (UniProt Q14994); experiment: qHTS assay to identify small molecule agonists of the constitutive androstane receptor (CAR) signaling pathway (AID 1224839);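 also: HepG2 cells stably carrying human CAR and a CYP2B6 luciferase reporter; series mostly up to about 92 µM; nearly all actives have a fitted effect of over 15% in size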
Summary of the method: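 Double-stable HepG2 cells (hCAR, CYP2B6-2.2kb) seeded 4 h before compound addition. Exposure 24 h with 0.75 uM PK11195 final. Luciferase detected by ONE-Glo.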

[11] = qHTS assay to identify small molecule antagonists of the estrogen related receptor signaling pathway with the pleiotropic PPARgamma coactivator (PGC) from Tox21 10K library (AID 1224841; call rule not given here; also: series mostly up to about 92 µM; actives are mostly falling curves and most rising ones were filed inactive; nearly all actives have a fitted effect of over 50% in size)
Summary of the method: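 In the PGC/ERR line, DMSO solutions of test chemicals are pin-delivered to 2,000 cells/well six hours after dispensing. Following eighteen hours' incubation, One-Glo reagent is added and luminescence recorded.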

[12] = qHTS assay to identify small molecule agonists of the estrogen related receptor signaling pathway with the pleiotropic PPARgamma coactivator (PGC) from Tox21 10K library (AID 1224842); also: nearly all actives have a fitted effect of over 15% in size
Summary of the method: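 PGC/ERR reporter cell line, 2,000 cells per well, incubated 6 h at 37 C before 23 nL compound in DMSO was added. After 18 h at 37 C, One-Glo luminescence read following 30 min at room temperature.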

[13] = qHTS assay to identify small molecule antagonists of the estrogen related receptor (ERR) signaling pathway from Tox21 library - cell viability counter screen (AID 1224834); also: nearly all actives have a fitted effect of over 30% in size
Summary of the method: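 In this quantitative HTS format, ERR cells receive compounds in DMSO and are incubated for 17.5 h at 37 C. Live-cell protease activity is then detected with CellTiter-Fluor.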

[14] = qHTS assay to identify small molecule antagonists of the estrogen related receptor signaling pathway with the pleiotropic PPARgamma coactivator (PGC) from Tox21 10K library - cell viability counter screen (AID 1224840; active = well fitted cell-killing curve with a large enough effect in the repeat runs, not every such curve was filed as active; also: nearly all actives have a fitted effect of over 40% in size)
Summary of the method: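 Viability counter screen, PGC/ERR cells: 17.5 h compound exposure at 37 C, CellTiter-Fluor fluorescence endpoint.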

[15] = qHTS assay to identify small molecule antagonists of the estrogen related receptor (ERR) signaling pathway - cell viability counter screen (AID 1224818); also: series mostly up to about 46 µM
Summary of the method: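 Cytotoxicity check run alongside the ERR antagonist screen: cells exposed to test compounds 17.5 h at 37 C, viability taken as CellTiter-Fluor fluorescence intensity.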

[16] = qHTS assay to identify small molecule antagonists of the estrogen related receptor signaling pathway with the pleiotropic PPARgamma coactivator (PGC) cell viability counter screen (AID 1224822; also: series mostly up to about 46 µM)
Summary of the method: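 Viable cell signal (CellTiter-Fluor, 30 min, 37 C/5% CO2) was measured in PGC/ERR cells after a 17.5 h compound incubation.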
% is scaled to controls: 0 for no effect and ±100 for the full control effect.

Sequence of Nuclear receptor subfamily 1 group I member 3 (Homo sapiens) (Q14994 whole entry, looked up): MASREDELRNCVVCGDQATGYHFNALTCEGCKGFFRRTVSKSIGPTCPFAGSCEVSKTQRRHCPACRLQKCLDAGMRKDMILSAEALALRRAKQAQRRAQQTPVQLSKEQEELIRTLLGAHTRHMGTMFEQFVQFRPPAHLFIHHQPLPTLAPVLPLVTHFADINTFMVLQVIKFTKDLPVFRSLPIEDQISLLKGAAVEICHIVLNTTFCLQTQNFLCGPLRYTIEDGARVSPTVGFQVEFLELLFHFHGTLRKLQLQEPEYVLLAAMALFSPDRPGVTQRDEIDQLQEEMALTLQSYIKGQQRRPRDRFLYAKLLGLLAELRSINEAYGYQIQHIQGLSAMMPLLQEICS
Sequence of Retinoic acid receptor RXR-alpha (Homo sapiens) (P19793 whole entry, looked up): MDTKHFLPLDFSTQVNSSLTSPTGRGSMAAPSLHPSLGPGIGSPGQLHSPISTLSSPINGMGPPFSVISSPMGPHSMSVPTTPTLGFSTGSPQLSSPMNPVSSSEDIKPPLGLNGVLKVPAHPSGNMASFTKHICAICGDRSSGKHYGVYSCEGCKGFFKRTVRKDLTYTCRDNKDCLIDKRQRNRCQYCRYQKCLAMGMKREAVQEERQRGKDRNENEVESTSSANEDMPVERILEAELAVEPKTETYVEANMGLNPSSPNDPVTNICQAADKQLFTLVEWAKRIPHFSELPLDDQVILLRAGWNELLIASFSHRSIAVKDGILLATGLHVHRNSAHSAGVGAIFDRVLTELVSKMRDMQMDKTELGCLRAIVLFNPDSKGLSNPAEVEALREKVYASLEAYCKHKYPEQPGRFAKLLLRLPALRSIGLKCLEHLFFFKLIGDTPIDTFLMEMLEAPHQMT
Sequence of Luciferin 4-monooxygenase (Photinus pyralis) (P08659 whole entry, looked up): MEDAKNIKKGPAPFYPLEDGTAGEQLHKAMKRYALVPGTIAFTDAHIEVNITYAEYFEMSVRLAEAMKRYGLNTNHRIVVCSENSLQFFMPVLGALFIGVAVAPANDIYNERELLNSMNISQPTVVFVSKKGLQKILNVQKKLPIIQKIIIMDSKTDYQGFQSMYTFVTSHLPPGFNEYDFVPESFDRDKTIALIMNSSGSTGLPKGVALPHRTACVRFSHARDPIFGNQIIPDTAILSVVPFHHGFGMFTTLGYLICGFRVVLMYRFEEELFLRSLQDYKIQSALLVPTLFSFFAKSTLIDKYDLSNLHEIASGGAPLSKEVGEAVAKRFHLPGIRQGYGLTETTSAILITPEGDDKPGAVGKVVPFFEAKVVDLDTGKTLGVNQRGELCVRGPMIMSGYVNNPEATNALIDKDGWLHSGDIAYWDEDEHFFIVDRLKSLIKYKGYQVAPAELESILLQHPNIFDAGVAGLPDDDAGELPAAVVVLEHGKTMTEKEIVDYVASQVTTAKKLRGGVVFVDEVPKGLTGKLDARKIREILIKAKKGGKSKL

CC(COC(C)(C)C)OCCCO (centres undefined)
active: Potency [1] 11 µM
inactive: outcome [2] | outcome [3] | outcome [4] | Potency [5] | Potency [6] | Potency [7] | Potency [8] | outcome [9] | Potency [10] | Potency [11] | outcome [12]

CCCCOC(=O)c1ccccc1
inactive: Potency [1] | outcome [2] | outcome [3] | outcome [4] | Potency [5] | Potency [7] | Potency [8] | Potency [11] | outcome [12]

CCCOC(=O)C(C)O (centres undefined)
inactive: Potency [1] | outcome [2] | outcome [3] | outcome [4] | Potency [13] | Potency [6] | Potency [7] | Potency [8] | outcome [9] | Potency [10] | outcome [14]

COCCc1ccc(OCC2CO2)cc1 (centres undefined)
inactive: Potency [1] | outcome [2] | outcome [3] | outcome [4] | Potency [13] | Potency [6] | Potency [7] | Potency [8] | outcome [9] | Potency [10] | outcome [14]

Cc1ccc2c(c1)OCC(=O)CO2
inactive: Potency [1] | outcome [2] | outcome [3] | outcome [4] | Potency [13] | Potency [6] | Potency [7] | Potency [8] | outcome [9] | Potency [10] | outcome [14] | Potency [11]

CCCCNc1ccc(C(=O)OCCN(C)C)cc1
inactive: Potency [1] | outcome [2] | outcome [3] | outcome [4] | outcome [15] | outcome [16] | Potency [13] | Potency [6] | Potency [7] | Potency [8] | outcome [9] | outcome [14]

CC(S)C(=O)NCC(=O)O (centres undefined)
inactive: Potency [1] | outcome [2] | outcome [3] | outcome [4] | Potency [13] | Potency [7] | Potency [8] | outcome [9] | Potency [10] | outcome [14]

CCCCCOC(=O)CCC
inactive: Potency [1] | outcome [2] | outcome [3] | outcome [4] | Potency [13] | Potency [6] | Potency [7] | outcome [9] | Potency [10] | outcome [14] | Potency [11]

CC(C)=CCOC(=O)c1ccccc1
inactive: Potency [1] | outcome [2] | outcome [3] | outcome [4] | Potency [5] | Potency [7] | Potency [8] | outcome [14] | Potency [11]

CC(C)c1ccc2cc(C(C)C)ccc2c1
inactive: Potency [1] | outcome [2] | outcome [3] | outcome [4] | Potency [13] | Potency [7] | Potency [8] | outcome [14]
active: Potency [6] 15.9 µM

O=S(=O)(O)c1ccc2cc(O)c(S(=O)(=O)O)cc2c1
inactive: Potency [1] | outcome [2] | outcome [3] | outcome [4] | Potency [13] | Potency [6] | Potency [7] | outcome [9] | Potency [10] | outcome [14]

CC(CN)CC(C)(C)CCN (centres undefined)
inactive: Potency [1] | outcome [2] | outcome [3] | outcome [4] | Potency [5] | Potency [6] | Potency [7] | Potency [8] | outcome [9] | Potency [10]

CCCCCCOc1ccccc1C(N)=O
inactive: Potency [1] | outcome [2] | outcome [3] | outcome [4] | Potency [7] | Potency [8] | outcome [14]
active: Potency [5] 13.3 µM

COC(=O)C1CC(=O)C(C(=O)OC)CC1=O (centres undefined)
inactive: activation [1] 10.5% [at 6.98 µM] | activity change, negative = cytotoxicity [2] 8.97% [at 6.97 µM] | activity change, negative = cytotoxicity [3] 3.23% [at 8.39 µM] | activity, negative = inhibition [4] -2.77% [at 8.39 µM] | viability change, negative = cytotoxic [13] 2.89% [at 8.39 µM] | activity change, negative = inhibition [6] 0.09% [at 10.5 µM] | viability change, negative = cytotoxic [7] 10.3% [at 8.39 µM] | activity change, negative = cytotoxicity [8] 2.02% [at 8.39 µM] | viability change, negative = cytotoxic [14] 11% [at 8.39 µM] | activity, negative = inhibition [11] 1.96% [at 8.39 µM] | activation [12] 0.14% [at 8.39 µM]

COc1ccc2nc(SCc3ncc(C)c(OC)c3C)[nH]c2c1
inactive: Potency [1] | outcome [2] | outcome [3] | outcome [4] | Potency [13] | Potency [7] | Potency [8] | outcome [9] | Potency [11] | outcome [12]
active: Potency [6] 13.8 µM

C#CC(C)N(C)C(=O)Nc1ccc(Cl)cc1 (centres undefined)
inactive: Potency [1] | outcome [2] | outcome [3] | outcome [4] | Potency [7] | Potency [8] | outcome [9] | outcome [14] | outcome [12]
active: Potency [5] 38.5 µM | Potency [6] 63.2 µM

CC1COc2ccccc2N1 (centres undefined)
inactive: Potency [1] | outcome [2] | outcome [3] | outcome [4] | Potency [13] | Potency [7] | Potency [8] | outcome [9] | Potency [10] | outcome [14] | Potency [11] | outcome [12]

CCCCOCCOC(=O)COc1nc(Cl)c(Cl)cc1Cl
inactive: Potency [1] | outcome [2] | outcome [3] | outcome [4] | Potency [13] | Potency [6] | Potency [7] | Potency [8] | outcome [14]

CCCCCCCCCC(C)=O
inactive: Potency [1] | outcome [2] | outcome [3] | outcome [4] | Potency [13] | Potency [6] | Potency [7] | outcome [9] | Potency [10]

CC(C)CC(C)CC(C)CC(C)COC(=O)c1ccccc1C(=O)OCC(C)CC(C)CC(C)CC(C)C (centres undefined)
inactive: Potency [1] | outcome [2] | outcome [3] | outcome [4] | Potency [13] | Potency [6] | Potency [7] | outcome [14] | Potency [11] | outcome [12]

O=C(OCC1(COC(=O)c2cccnc2)CCCC(COC(=O)c2cccnc2)(COC(=O)c2cccnc2)C1O)c1cccnc1
inactive: Potency [1] | outcome [2] | outcome [3] | outcome [4] | Potency [5] | Potency [6] | Potency [7] | Potency [8] | outcome [9] | Potency [10] | outcome [14]

O=C1c2ccccc2C(=O)C1c1ccccc1
inactive: Potency [1] | outcome [2] | outcome [3] | outcome [4] | Potency [5] | Potency [13] | Potency [7] | Potency [8] | outcome [9] | Potency [10] | outcome [14]
